From PubChem BioAssay
Hits are enriched below; roughly 21% of the tested compounds scored in any of these assays.
HCV inh = inhibitors of hepatitis C virus infection; Huh7.5.1 HCVcc-Cre infection, luciferase reporter, 44 h; Potency, µM (titrated, usually from 41.8 µM), for the others: top-dose activity change, negative = inhibition, hits mostly inhibitors; hit rate 3.4% among 340,000; AID 651820; also: potency is read from the fitted curve at half-maximal effect; % is scaled to controls: 0 for no effect and ±100 for the full control effect
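Infectious HCVcc-Cre (~0.5 moi) was added to cells just after compound, with cells seeded 4 h earlier at 1,000 per well. Luciferase activity after 44 h culture reported infection; substrate was incubated 15 min at room temperature before reading.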
Pf growth 48h = inhibits P. falciparum growth in the first generation, 48 h | P. falciparum luciferase growth in erythrocytes, 48 h | Potency, µM (top dose mostly 28.7 µM), for the others: at the highest dose activity change, negative = inhibition, most hits filed as inhibitors | hit rate 5.9% among 310,000 | AID 504832; also: potency is read from the fitted curve at half-maximal effect; % is scaled to controls: 0 for no effect and ±100 for the full control effect
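Luminescence readout; reporter = integrated firefly luciferase in P. falciparum. RBC culture at 2% hematocrit, 0.1% parasitemia final, 37 C/5% CO2; decreased signal taken as growth inhibition.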
AMA1-RON2 inh = disrupts binding of P. falciparum AMA1 to RON2 | AlphaScreen AMA1-biotinylated RON2 peptide binding | Potency, µM (highest dose often 58.2 µM), inactives show at the top dose activity change, negative = inhibition, usual class: inhibitors | hit rate 0.2% among 360,000;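 also: potency is read from the fitted curve at half-maximal effect; 0% = vehicle wells and -100% = peptide control; nearly all actives have a fitted effect of over 45% in size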
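AMA1 (3D7) with his tag at 25 nM final met compounds first, then biotinylated RON2 peptide at 25 nM; detection used donor plus acceptor beads, 10 µg/mL apiece, read by AlphaScreen after 30 min at room temperature.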
CHX counter-1 = counter-screen hit for Shiga toxin inhibitors, cycloheximide | hit rate 12% among 300,000 | cell reporter, cycloheximide protein synthesis inhibition counterscreen | max response, %; in the data active = max response mostly above about 13%, no sharp cut-off; inactive = mostly below about 14%; also: read at 38.3 µM for the half of the compounds with a filed dose; 0% is about no effect
Pf growth 96h = P. falciparum growth inhibition at 96 hour, primary screen for plastid delayed-death inhibitors; P. falciparum luciferase reporter growth, 96 h; Potency, µM (titrated, usually from 28.7 µM), for the others: at the top dose activity change, negative = inhibition, most hits filed as inhibitors; hit rate 6.9% among 320,000; also: potency is read from the fitted curve at half-maximal effect; % is scaled to controls: 0 for no effect and ±100 for the full control effect
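Two-generation exposure (96 h) targets delayed-death phenotype. Reporter parasites carrying integrated firefly luciferase, in red cells at 2% hematocrit and 0.05% parasitemia final, kept at 37 C, 5% CO2; luminescence loss indicates inhibition.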
Shiga inhibitor = inhibitors of Shiga toxin in Vero cells; inhibition, % at 38.7 µM; Vero cells, Shiga toxin protein synthesis inhibition reporter; AID 2315; hit rate 9.2% among 290,000; in the data active = inhibition mostly above about 28%, no sharp cut-off; inactive = mostly below about 43%; also: 0% is about no effect
CHX counter-2 = protein synthesis counter-screen activity for Shiga toxin hits. shares compounds with Shiga inhibitor. Cycloheximide counterscreen, protein synthesis reporter, Shiga toxin assay. Potency, µM (highest dose often 38.3 µM), without a hit: at the highest dose activity (activation), usual class: activators. hit rate 3% among 510; calls by dose curve; also: potency is read from the fitted curve at half-maximal effect; 0% is about no effect
* marks the source's active call; other numbers are inactive results; ? = inconclusive; . = no result given; [ ] = dose if it differs, or a comment. Unless noted, calls follow the shape of the dose curve; as a rule, active = well fitted curve in the direction sought with a large enough effect; inconclusive = small, poorly fitted or top-dose-only effect, or another doubt; inactive = no such curve, though single readings can be large; an effect the other way counts as inactive or inconclusive.

SMILES	HCV inh	Pf growth 48h	AMA1-RON2 inh	CHX counter-1	Pf growth 96h	Shiga inhibitor	CHX counter-2
CC(C)NC(=O)c1ccc(OC2CSC2)cc1	9%	17%	10%	-3	34%	29*	?
CC1CC(C)CN(C(=O)c2nn(C)c3c2CS(=O)(=O)c2ccccc2-3)C1 (stereo not drawn)	6%	25%	16%	-3	?	-5	.
CC(=O)Oc1ccc(-c2csc(Nc3ccccn3)n2)cc1	.	.	3%	.	.	.	.
CCc1ccccc1NC(=O)CNC(=O)CSC(=S)N1CCCC1	-3%	?	-6%	.	?	.	.
COc1cccc(OC)c1C(=O)Nc1cccc(C(=O)Nc2cccc(C(=O)O)c2)c1	6%	111%	1%	-1	215%	-3	.
NC(=O)CC(NC(=O)c1ccccc1)c1ccc(NCCN2CCCCC2)c([N+](=O)[O-])c1 (stereo not drawn)	-2%	-23%	3%	0	?	-3	.
CCCCC(=O)Nc1ccc(NC(=O)C2CC2)nc1	-8%	14%	1%	9	2%	41*	0%
CCOC(=O)c1c(C)[nH]c(C2=NNC(=NC3CC3)SC2)c1C	?	39%	88%	10	-33%	32*	0.05µM*
Cn1ccsc1=NC(=O)c1ccc(S(C)(=O)=O)cc1	2%	24%	1%	14	28%	37*	.
O=C(Cc1ccccc1)Nc1cccc(NC(=O)c2cccs2)c1	1%	?	-4%	1	?	4	.
C=CCn1c(=O)c(C(=O)NCc2ccccc2)c(O)c2ccccc21	?	13%	184%	0	-13%	.	.
Cc1cc(NC(=O)c2ccc(Br)o2)ccc1NC(=O)c1ccco1	-4%	-10%	-11%	9	?	61*	5%
COc1ccc(C(C)(C)C)cc1NC(=O)c1ccc2c(c1)SC1=NS(=O)(=O)CCN12	6%	-44%	-8%	-3	0%	40*	-1%
COc1ccccc1N(CCC#N)C(=O)CSc1nc(-c2ccccc2)cn1N	-3%	?	-2%	-2	?	75*	0%
CSc1nc(SCCO)c2sc3nc(-c4ccco4)c4c(c3c2n1)CC(C)(C)OC4	?	?	2%	-5	?	81*	-2%
Cc1noc(C)c1S(=O)(=O)Nc1cccc(CO)c1	8%	21%	18%	0	28%	45*	-1%
C=CC[C@H](CC(=O)NCCO)C(=O)N[C@H](COC(=O)[C@@H](CC=C)Cc1ccc(F)cc1)C(C)(C)C	15%	.	-2%	.	.	.	.
CNC(=O)CSc1nnc(-c2cc(C)cc(C)c2)o1	10%	14%	-9%	1	12%	27*	1%
CC(=O)N1CCc2cc(S(=O)(=O)NC(CC(C)C)C(=O)Nc3ccc4c(c3)OCCO4)ccc21 (stereo not drawn)	6%	-10%	-4%	7	34%	79*	1%
CCN1C(=NCC(C)C)N[C@@H](c2ccccc2)[C@H](C(=O)OC)[C@H]1C	.	35%	.	-3	?	-3	.
CC(=O)O[C@@H](Cc1ccc(O)cc1)C(=O)CC(C)C	.	.	1%	.	.	.	.
CC(=O)c1sc(NC(=O)c2ccc(Cl)cc2)nc1C	?	-19%	5%	30*	56%	71*	.
CC(=O)OCCCN1c2ccccc2Nc2nnc(-c3ccccc3)cc21	?	-2%	3%	36*	361%	68*	.
C#CCOCCOCCOCCNc1nc(N2CCN(C(=O)CCCCCCCCCCNC(=O)[C@H](CCC(=O)O)n3cc(CCCCCN)nn3)CC2)nc(N2CCN(C(=O)CCCCCCCCCCNC(=O)[C@@H]([C@H](C)O)n3cc(C)nn3)CC2)n1	6%	3.3µM*	11%	.	?	.	.
CC[N+](CC)(CCO)CCCN1C(=O)C2CC=C(Cl)CC2C1=O (stereo not drawn)	17%	-12%	-1%	3	47%	143*	-3%
SMILES	HCV inh	Pf growth 48h	AMA1-RON2 inh	CHX counter-1	Pf growth 96h	Shiga inhibitor	CHX counter-2
CC[C@@]12C(=O)N(c3cccc(Br)c3)C(=O)N1[C@H](c1ccc(OC)cc1)[C@@H]1C(=O)N(C(C)(C)C)C(=O)[C@@H]12	-1%	?	-1%	.	?	.	.
O=C1CSC(c2cccc([N+](=O)[O-])c2)N1CCc1ccccc1 (stereo not drawn)	18%	?	7%	-2	?	-11	.
COc1ccc(C(N)c2csc(Nc3ccc(C(=O)NCCCO)cn3)n2)cc1 (stereo not drawn)	.	.	62%	.	.	.	.
CC(=O)Nc1ccc(N=Cc2nc(-c3ccc(C)cc3)oc2O)cc1	?	8%	-15%	3	?	18	.
COc1ccc2oc(C(=O)OCC(=O)Nc3ccccc3)c(C)c2c1	23%	21%	3%	29*	0%	35*	.
O=C(NC1=NCCS1)c1cccc(S(=O)(=O)N2CCc3ccccc32)c1	?	?	38%	-1	-18%	-9	.
Cc1ccsc1C(=O)N1CCc2ccccc2C1	5%	26%	13%	15	11%	36*	?
CCOC(=O)Cc1csc(SC(C)C(=O)NC2CCCCC2C)n1 (stereo not drawn)	20%	?	-8%	.	1%	.	.
Cc1nc(Nc2nc3ccccc3o2)nc(C)c1C(=O)Nc1ccc(F)cc1	8%	8%	1%	-4	17%	-5	.
CC(=O)N1CCC(C(=O)N2c3ccccc3N=C(c3ccc4c(c3)OCO4)C2C(=O)Nc2c(C)cccc2C)CC1 (stereo not drawn)	.	.	-1%	.	.	.	.
COc1ccc(N/C=C(\C#N)c2nc3ccccc3n2C)c(OC)c1	5µM*	?	14%	-2	-92%	81*	?
CC(C)c1ccc(C(O)P(=O)(OC2CCCCC2)OC2CCCCC2)cc1 (stereo not drawn)	?	-1%	0%	-4	?	12	.
COc1ccc(CN2C(=O)c3c(c(C)n(C)c3C)C2C(=O)NC2CCC(C)CC2)cc1 (stereo not drawn)	0%	29%	0%	-6	31%	-4	.
COc1ccc(C(=O)OCc2ccc(C)cc2)cc1S(=O)(=O)N1CCOCC1	?	?	-10%	.	?	.	.
Cc1ccccc1N=C1NN=C(c2ccccc2F)CS1	?	?	52%	49*	1%	37*	.
Cc1cc(C)nc(-n2nc(C)c3c(C(F)(F)F)cc(=O)[nH]c32)n1	9%	17%	-7%	-2	19%[5.75 µM]	-8	.
Cc1ccccc1OCCCN1C(=O)C(=O)c2cccc(C)c21	?	?	16µM*	6	-18%	28*	-1%
CN1C(=O)SC(Nc2ccccc2)C1=O (stereo not drawn)	0%	-17%	2%	1	?	-4	.
Cn1c(-[n+]2c(-c3ccccc3)cc(-c3ccccc3)cc2-c2ccccc2)nc2cc([N+](=O)[O-])ccc21	-2%	13µM*	4%	12	3.3µM*	42*	-3%
